KDM5B inhibitor – Primary screen for KDM5B Histone Demethylases FDH-coupled qHTS; KDM5B demethylase, FDH-coupled NADH fluorescence (FDH is formaldehyde dehydrogenase); Potency, µM (titrated, usually from 57.7 µM), actives largely listed as inhibitors; actives 2.6% (n = 220,000); AID 1347165, 2019; active = well fitted inhibition curve with a large enough effect; note: 0% is about no effect; nearly all actives have a fitted effect of over 70% in size
Target sequence (Q9UGL1 whole entry, looked up): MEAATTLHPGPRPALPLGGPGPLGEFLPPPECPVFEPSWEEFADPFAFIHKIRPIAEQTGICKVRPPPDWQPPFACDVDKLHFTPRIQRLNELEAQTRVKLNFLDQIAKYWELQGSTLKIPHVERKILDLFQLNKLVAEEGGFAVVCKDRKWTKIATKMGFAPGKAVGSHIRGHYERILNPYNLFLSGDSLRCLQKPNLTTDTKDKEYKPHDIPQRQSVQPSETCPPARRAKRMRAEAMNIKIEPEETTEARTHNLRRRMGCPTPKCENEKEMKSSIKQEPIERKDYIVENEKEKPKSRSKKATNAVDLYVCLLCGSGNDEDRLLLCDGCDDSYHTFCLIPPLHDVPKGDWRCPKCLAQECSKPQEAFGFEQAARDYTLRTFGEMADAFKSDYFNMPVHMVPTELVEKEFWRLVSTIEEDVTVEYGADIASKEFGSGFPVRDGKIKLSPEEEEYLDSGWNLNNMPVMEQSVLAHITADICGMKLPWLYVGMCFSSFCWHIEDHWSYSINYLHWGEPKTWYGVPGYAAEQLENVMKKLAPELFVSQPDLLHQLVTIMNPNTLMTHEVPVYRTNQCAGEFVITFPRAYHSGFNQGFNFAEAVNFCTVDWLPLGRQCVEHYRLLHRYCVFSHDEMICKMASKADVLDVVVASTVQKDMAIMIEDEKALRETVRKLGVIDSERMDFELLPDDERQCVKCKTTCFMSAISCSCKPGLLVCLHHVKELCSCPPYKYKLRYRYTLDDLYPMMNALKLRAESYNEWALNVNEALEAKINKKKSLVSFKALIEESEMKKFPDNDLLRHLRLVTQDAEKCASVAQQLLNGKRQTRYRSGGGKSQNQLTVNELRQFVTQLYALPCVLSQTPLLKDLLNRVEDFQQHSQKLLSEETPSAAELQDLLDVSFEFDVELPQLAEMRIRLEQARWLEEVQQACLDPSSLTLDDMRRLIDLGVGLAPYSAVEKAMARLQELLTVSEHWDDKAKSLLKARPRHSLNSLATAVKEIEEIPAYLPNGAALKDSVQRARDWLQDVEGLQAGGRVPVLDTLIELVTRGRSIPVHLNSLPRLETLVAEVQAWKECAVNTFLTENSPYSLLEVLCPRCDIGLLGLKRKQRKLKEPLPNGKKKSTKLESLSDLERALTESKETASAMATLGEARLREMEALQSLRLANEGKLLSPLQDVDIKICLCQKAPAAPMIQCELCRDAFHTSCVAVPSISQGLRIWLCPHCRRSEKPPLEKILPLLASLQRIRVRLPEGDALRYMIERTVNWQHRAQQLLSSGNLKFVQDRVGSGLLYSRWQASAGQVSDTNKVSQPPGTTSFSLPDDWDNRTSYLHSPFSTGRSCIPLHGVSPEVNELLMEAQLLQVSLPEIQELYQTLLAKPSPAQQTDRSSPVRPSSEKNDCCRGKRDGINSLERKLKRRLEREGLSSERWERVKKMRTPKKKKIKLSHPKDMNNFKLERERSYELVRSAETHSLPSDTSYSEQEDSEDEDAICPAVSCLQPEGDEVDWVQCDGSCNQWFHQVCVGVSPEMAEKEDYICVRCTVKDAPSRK
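KDM5BΔAP (200 nM final) in 50 mM HEPES pH 7.5, 0.01% Tween-20 was preincubated 10 min at RT with compound over a concentration range. Substrate mix (H3K4me3 12.5 µM, α-KG 25 µM, Fe²⁺, ascorbate, NAD⁺, FDH) was added, and NADH fluorescence change over 30 min gave dose-response curves.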
* hit, by the source's call. This is one part of a sample in which hits are shown more often than they occur. Potency is the fitted concentration of half-maximal effect.

For COc1ccc(-c2nc3c(c(-c4ccccc4)n2)CN(C(=O)C(C)(C)C)CC3)cc1 the results were KDM5B inhibitor inactive.
Screening COc1cccc(CC(=O)N2CCc3nn(Cc4ccccc4)c(=O)n3CC2)c1 returned KDM5B inhibitor inactive.
Screening CC(C)c1ccc(CC(=O)N2CCCc3ncc(C(=O)NCCc4ccccc4)cc32)cc1 returned KDM5B inhibitor inactive.
`C[C@@H]1CN(C(=O)c2ccc(Cn3cnnn3)cc2)CC[C@@]1(O)C1CCOCC1` gave KDM5B inhibitor inactive.
Screening CN(C)S(=O)(=O)c1ccccc1CNS(=O)(=O)c1ccc2c(c1)CCCC2 returned KDM5B inhibitor inactive.
For COc1ncccc1-c1cnc2[nH]cc(CC(=O)Nc3ccccn3)c2c1 the results were KDM5B inhibitor 35µM*.
Screening C=C(C)CN(CC)C(=O)CCc1cccs1 returned KDM5B inhibitor inactive.
O=C(NCc1nnc2n1C(C(=O)O)CC2)c1ccc(F)cc1 (configuration not stated) was read as KDM5B inhibitor 45µM*.
For O=C(c1ccccc1F)N1CC(Oc2ccc(F)c(F)c2)C1 the results were KDM5B inhibitor inactive.
`CC(=O)N=c1c(C#N)cc2c(=O)n3cccc(C)c3nc2n1CCCOC(C)C` gave KDM5B inhibitor inactive.
`COc1ccc2c(ccn2CCC(=O)Nc2ccc3c(c2)C(=O)N2CCC[C@H]2C(=O)N3)c1` gave KDM5B inhibitor inactive.
`CC1=C[C@@H](CN2CCC(C)CC2)[C@H](C(C)C)C[C@H]1Cc1nnc(-c2cccnc2)o1` gave KDM5B inhibitor inactive.
`COc1ccc(CN2CCNc3cnc(Nc4ccccc4)cc3C2)cc1O` gave KDM5B inhibitor 40µM*.
Screening O=C(Cc1ccc(F)cc1)N1CCc2nc(C3CC3)nc(-c3ccc(Cl)cc3)c2C1 returned KDM5B inhibitor inactive.
C=CCNC(=S)N/N=C1/C=C(C)CC(C)(C)C1 was read as KDM5B inhibitor inactive.
For Cc1cc(NC(=O)c2cc3n(n2)CC(c2ccc4c(c2)OCO4)OC3)ccc1F (configuration not stated) the results were KDM5B inhibitor 28µM*.
For Cc1noc(C)c1CNC(=O)c1cc2c(s1)CCN(C(=O)c1ccc(Cl)cc1)C2 the results were KDM5B inhibitor inactive.
Screening Cc1cc(C(=O)NCC2CC2)c2c(C3CCNC3)noc2n1 (configuration not stated) returned KDM5B inhibitor inactive.
Screening COC[C@H]1CCCN1C(=O)CC[C@H]1CNC(=O)[C@@H]2[C@@H](CCN2Cc2ccc(C)cc2)N1C returned KDM5B inhibitor inactive.
For CC1(C(=O)NCc2cccnc2)CCC(=O)N1Cc1ccccc1Cl (configuration not stated) the results were KDM5B inhibitor inactive.
Screening COc1cccc2c(C)nc(Nc3nc(C)c(Cc4ccc(C)cc4)c(=O)[nH]3)nc12 returned KDM5B inhibitor inactive.
NC(=O)C1(NC(=O)c2ccc(S(=O)(=O)N3CCCC(O)C3)cc2)CCCC1 (configuration not stated) was read as KDM5B inhibitor inactive.
Screening COc1ccc2cnn(CC(=O)Nc3ccc(F)c(Cl)c3)c(=O)c2c1OC returned KDM5B inhibitor inactive.
`CCc1ccc(C(=O)N2CCC[C@H]2c2nc(-c3ccc(OC)c(OC)c3)no2)cc1` gave KDM5B inhibitor inactive.
COc1cccc(Nc2ncc3c(n2)C(C)(C(=O)N2CCCC2)CC3)c1 (configuration not stated) was read as KDM5B inhibitor inactive.
O=C1CCN(C(=O)C2CCN(C(=O)C3CC3)CC2)CCCCCCN1 was read as KDM5B inhibitor inactive.
`CN(Cc1nccs1)c1ccc(-c2nc(-c3ccccc3F)no2)cn1` gave KDM5B inhibitor 22µM*.
`Cc1noc(C)c1-c1cc2c(cc(C)n2C)c(-c2cccnc2)n1` gave KDM5B inhibitor 35µM*.
For Cc1ccsc1C(=O)NCc1ccncc1 the results were KDM5B inhibitor inactive.
For COc1ccc(CC(=O)N2CCC(Cc3nc(-c4ccc(OC)cc4)no3)CC2)cc1 the results were KDM5B inhibitor inactive.
`Cc1ccc(CN(CC(=O)N2CCc3ccccc3C2)S(=O)(=O)c2ccc(Cl)cc2)cc1` gave KDM5B inhibitor inactive.
`CNCCN1C(=O)CC[C@H]2CN(C(=O)c3ccc(Cl)cn3)CC[C@H]21` gave KDM5B inhibitor inactive.
C[C@@H](NC(=O)c1cccnc1)c1onc(-c2cccnc2)c1C(=O)O was read as KDM5B inhibitor inactive.
For COc1cccc(NC(=O)C2(C)CCc3cnc(N4CCOCC4)nc32)c1 (configuration not stated) the results were KDM5B inhibitor 28µM*.
CCn1ncc(C(=O)N2C[C@@H](COC)[C@H](c3nc(C4CC4)no3)C2)c1C was read as KDM5B inhibitor inactive.
For COCCNc1ncc(-c2cccc(C(C)=O)c2)c2c1OCC2 the results were KDM5B inhibitor inactive.
Screening Cc1nn2c(c1-c1ccccc1Oc1ccccc1)N(Cc1ccc(C(=O)O)cc1)CCC2 returned KDM5B inhibitor 35µM*.
NS(=O)(=O)c1ccc(N/N=C/c2ccsc2)c([N+](=O)[O-])c1 was read as KDM5B inhibitor inactive.
Screening CC(=O)N1CCCN(c2cc(Cl)nc3ccnn23)CC1 returned KDM5B inhibitor inactive.
For COc1ccc2c(c1)CCN=C2C[C@H]1CN(C(=O)C(=O)O)CC[C@H]1CC(=O)O the results were KDM5B inhibitor 28µM*.
Screening Cc1ccccc1-n1nc(C)c(CCC(=O)NCC2CC2)c1Oc1cccc(F)c1 returned KDM5B inhibitor inactive.
For Cc1ccc(CNC(=O)N2CCC(c3noc(-c4cccnc4)n3)C2)cc1 (configuration not stated) the results were KDM5B inhibitor inactive.
Screening O=C(Nc1ccc([C@@H](O)[C@H]2COCC(=O)N2CC2CC2)cc1)C1CCCC1 returned KDM5B inhibitor inactive.
For Cc1cccc(CNC(=O)CCn2ccn3nc4c(c3c2=O)CCCC4)c1 the results were KDM5B inhibitor inactive.
For CN(CCCN)C1CCCCC1 the results were KDM5B inhibitor inactive.
For O=C(NCc1cccnc1)c1nc(-c2ccc(F)cc2)c2ccccn12 the results were KDM5B inhibitor 28µM*.
`COc1cccc(-c2cc(C(F)(F)F)nc(N3CCN(Cc4ccccc4)CC3)n2)c1` gave KDM5B inhibitor inactive.
For CC(C)(O)CCc1cccc(C(=O)NCCCc2ccccn2)c1 the results were KDM5B inhibitor inactive.
Screening Cc1ccc(-c2nnn3c2nc(NCc2ccc4c(c2)OCO4)c2ccccc23)cc1 returned KDM5B inhibitor inactive.
Screening CC(=O)c1cccc(NC(=O)CSc2nnc3ccc(-c4ccc(F)cc4)nn23)c1 returned KDM5B inhibitor inactive.
For Cn1c(CNc2ccccc2)c(C#N)c2ccccc21 the results were KDM5B inhibitor inactive.
For COc1cccc(CC(=O)NCCn2ccn3nc(-c4ccc(C)cc4C)cc3c2=O)c1 the results were KDM5B inhibitor inactive.
For COc1cccc([C@H]2CN(C(=O)c3ccc4cc[nH]c4c3)C[C@@H]2N)c1 the results were KDM5B inhibitor 32µM*.
Cc1ccc(CNC(=O)Cn2cc(C#N)c3ccccc32)cc1 was read as KDM5B inhibitor inactive.

Source: PubChem BioAssay (National Center for Advancing Translational Sciences (NCATS))
